In all, about 48,000 compounds went through this assay and about 13,000 (27%) showed an effect of 50% or more. This is one part of the list.
test system: Wolbachia pipientis; experiment: Anti-Wolbachia Cell-Based Screen; format: functional; design: scale not given: in the data most compounds retested in dose-response had high values; settings: 5 µM

| Structure (SMILES) | Percent Effect |
| --- | --- |
| CC(C)c1ncc(CN2CCCC(CO)C2)cn1 (centres undefined) | -2.469% |
| CC(O)CN1CCN(C(=O)c2ccc(Br)o2)CC1 (centres undefined) | -12.79% |
| CC(C)c1nnc(CN2CCC3(CC2)Nc2ccccc2NC3=O)o1 | 8.635% |
| CN(CCCc1ccc(C(F)(F)F)cc1)Cc1nccn1C | -12.04% |
| Cc1nccn1CC1CCCN1S(=O)(=O)Cc1ccon1 (centres undefined) | 0.377% |
| COc1cnc(CN2CCN(CC(C)C)C(=O)C2C)cc1O (centres undefined) | -7.655% |
| Cc1nn(C)c(N(C)C)c1CNC(C)c1cccnc1 (centres undefined) | 9.889% |
| COC(=O)C1CN(Cc2ccn(-c3ccc(F)cc3)n2)C[C@@H](C)O1 (some centres undefined) | -6.737% |
| CC(=O)NCC(=O)N1CCOC(c2cccc(N)n2)C1 (centres undefined) | 128.4% |
| Cc1ccc2c(c1)[C@@H](CC(=O)N(C)C)CCO2 | 103.2% |
| O=S1(=O)NC(c2ccnc(N3CCOCC3)n2)=Nc2ccccc21 | 140.3% |
| CC(NC(=O)NCC(C)(C)O)c1ccc(-c2cncnc2)cc1 (centres undefined) | -6.963% |
| CCn1c(CN(C)C)nnc1C1CCN(Cc2ccc(Cl)c(F)c2)CC1 | -16.98% |
| CC[C@@]1(O)CCN(C(=O)CCc2cnn(C)c2)C[C@H]1O | -7.505% |
| CNC(=O)Cn1cc(C#N)c(=O)c2cc(Br)ccc21 | -8.636% |
| CS(=O)(=O)N1CC[C@@H](CC(=O)O)[C@@H](CC2=NCCc3cc(F)ccc32)C1 | -4.983% |
| CN(Cc1ccsc1)C(=O)CN1CCCCC1Cn1cccn1 (centres undefined) | -3.818% |
| Cc1cccc(C(=O)NCc2ccc(CS(N)(=O)=O)cc2)n1 | 93.95% |
| Cn1c(-c2ccccc2Cl)nc2cc(C(=O)NCCOCCO)cnc21 | -3.34% |
| O=C(O)[C@H]1C[C@H](C(=O)NC2CC2)CN(Cc2ccc(-c3cc[nH]n3)s2)C1 | -5.985% |
| O=C(C1CC1)N1CCC2(CC1)CNCc1ccccc12 | 1.154% |
| Cl.Cl.O[C@@H]1C[C@@](CNCc2ccc(Cl)cc2)(COc2cccnc2)C[C@@H]1O | -11.4% |

| Structure (SMILES) | Percent Effect |
| --- | --- |
| Cc1ccc(NC2CCN(C(=O)c3ccc4c(c3)CCC4)CC2)nn1 | 112.2% |
| CN(C)C(=O)CN1C[C@H]2CCN(C(=O)c3ccncc3)CC[C@H]2S1(=O)=O | 6.618% |
| Oc1nnc(-c2ccccc2)c2sc(N3CCCCC3)nc12 | -2.363% |
| CC(=O)NC1CCCN(C(=O)c2ccc(Br)cc2O)C1 (centres undefined) | -3.443% |
| Cc1cnn(CCNCC(=O)NCC2(c3ccccc3)CC2)c1 | 75.55% |
| COc1ccc(F)c(F)c1CN1CCN(CC(C)C)C(=O)C1C (centres undefined) | 1.65% |
| Cc1ccsc1CN(c1nc(CCN)nc2ccccc12)C1CC1 | -10.53% |
| CC(C)Cc1nc(CN2CCC(N3CCN(C)C3=O)CC2)no1 | -0.1019% |
| COc1ccc(C(=O)O)cc1-c1cccc2c1CCNC2 | 99.52% |
| CC(C)(C)n1ncc(C(=O)NCCCC(N)=O)c1C(F)(F)F | 6.459% |
| CC(c1cccs1)N(C)C(=O)c1cc(CN(C)Cc2ccccc2)on1 (centres undefined) | -11.33% |
| CC(C)CCN1CCN(Cc2nc(C3CC3)no2)CC1 | -1.38% |
| c1cc(CCN2CCC(NCc3ccsc3)CC2)ccn1 | -8.408% |
| Cc1nccc(N[C@H]2CN(CCS(C)(=O)=O)C[C@@H]2C2CC2)n1 | -10.57% |
| CCCc1[nH]n(C)c(=N)c1-c1ccc2c(c1)OCO2 | -1.578% |
| CCc1nc(C2CCCN2c2ncc(C(F)(F)F)cc2Cl)no1 (centres undefined) | 16.09% |
| COc1ccc(OC2CCN(C(=O)C3CCCN(C)C3)CC2)cc1 (centres undefined) | 0.8407% |
| CCCN(CCO)C(=O)C1CCC(=O)N(CCc2ccc(Cl)cc2)C1 (centres undefined) | -1.106% |
| O=C1CCCCN1CCCNCc1cnc(C2CCC2)s1 | -10.31% |
| Cc1cnn(CCNCc2ccc(F)cc2Cl)c1 | -9.942% |
| CCCS(=O)(=O)N1Cc2nccn2CC(Cn2cccn2)C1 (centres undefined) | -3.213% |
| O=C(C1CCCC1)N1CCC(c2ccnc(Nc3cnccn3)n2)C1 (centres undefined) | 92.23% |

| Structure (SMILES) | Percent Effect |
| --- | --- |
| CCN(Cc1ccco1)C(=O)C1=NN(c2ccccc2)C(=O)CN1 | 5.452% |
| Cc1ccc(CNC(=O)NC2CCC(O)CC2)c(N2CCCC2)c1 (centres undefined) | -1.85% |
| CCC(=O)Nc1ccc(C(C)NC(=O)COC)cc1 (centres undefined) | 92.17% |
| CNC(=O)CN1CCC(CN(C)Cc2ccc(C)cc2C)CC1 | 95.31% |
| COc1c(CNCC(O)c2ccc(C)cc2)c(C(C)C)nn1C (centres undefined) | 85.73% |
| CN(C)Cc1nc(-n2cnc(C(=O)NC3CCCC3)c2)n2ccccc12 | 115.9% |
| CC(C)n1c2ccccc2c2c1cc(C(=O)NC1CC1)n2C(=O)N(C)C | 111.7% |
| CC(=O)N[C@@H]1CN(C(=O)c2ccncc2)C[C@H]1c1ccc(C)cc1 | -2.552% |
| CN1CCOC[C@H]1c1nc(-c2cccc(F)c2)c[nH]1 | 6.119% |
| CN(C)C(=O)N1CCN(C(=O)Nc2nc(-c3ccccc3)ns2)CC1 | -9.811% |
| Cc1cccc(S(=O)(=O)N2C[C@H]3C[C@H](C(=O)NC4CCC4)[C@@H](C2)O3)c1 | -10.53% |
| CSCC(C)(O)CNc1ccccn1 (centres undefined) | -2.267% |
| CC[C@H](C)Cn1nc(C2CCNCC2)n(Cc2ccccc2)c1=O | -2.943% |
| O=C(O)[C@]12CN(CC3CCC3)C[C@H]1CN(c1cnccn1)C2 | 5.69% |
| Cc1cc(C)n(CC(=O)NC(Cc2ccsc2)c2ccccn2)c(=O)n1.Cl (centres undefined) | -15.12% |
| O=C(O)C(F)(F)F.O=S(=O)(C1CC1)N1CCC[C@]2(C[C@@H](Oc3ccccn3)CO2)C1 | 2.781% |
| O=C(c1cncc(Br)c1)N1CCCc2c(F)cc(F)cc21 | -4.9% |
| O=C(NC1CCCC1)N1CCCCC1c1nc(C2CC2)no1 (centres undefined) | 105.7% |
| N#Cc1ccccc1CN1CCCC(c2nccn2CC2CCC2)C1 (centres undefined) | 17.05% |
| CN1CCC(c2n[nH]c(=O)n2-c2cccc(Cl)c2)CC1 | -11.2% |
